Data published in PubChem BioAssay (Tox21).
“And” between values parts separate entries of the source, which are not always exact repeats. Equal entries are not always repeated. Records with an inconclusive call do not appear. A call without a number means that no potency is given here. Some compounds were tested as several samples or in several runs, with calls that do not always agree. The source made the active and inactive calls. The call rests on the fitted dose curve; in most records, active means well fitted curve in the direction sought with a large enough effect in the repeat runs; inconclusive means weak or mixed curves; inactive means no such curve, though single readings can be large; an effect the other way counts as inactive or inconclusive.

Assay: A CellTox Green Cytotoxicity Assay to monitor cytotoxicity in HepG2 cells - 8 hour (AID 1224890); further: nearly all actives have a fitted effect of over 45% in size
Conditions: CellTox Green fluorescence; series mostly up to 76.8 µM
Procedure, shortened: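 Cells and non-lytic dye reagent are dispensed together (600 HepG2 cells/well) and incubated 5 h before DMSO compound transfer. Kinetic fluorescence is then recorded in the same wells during 40 h at 37 C.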
Potency means the concentration at half of the fitted maximal effect.

Row | Structure (SMILES) | Potency
1 | COc1ccc(C(Cl)=C(c2ccc(OC)cc2)c2ccc(OC)cc2)cc1 | inactive
2 | NS(=O)(=O)c1cc2c(cc1Cl)NCNS2(=O)=O | inactive
3 | COc1ccc2c(c1)c(CC(=O)O)c(C)n2C(=O)c1ccc(Cl)cc1 | inactive
4 | O=c1[nH]cnc2c1ncn2[C@H]1CC[C@@H](CO)O1 | inactive
5 | Cc1ncc([N+](=O)[O-])n1CCO | inactive
6 | CCc1nc(N)nc(N)c1-c1ccc(Cl)cc1 | inactive
7 | CN(C)C(=O)Nc1ccc(Cl)c(Cl)c1 | inactive
8 | CCCCOC(=O)c1ccc(O)cc1 | inactive
9 | CC12CCC(CC1)C(C)(C)O2 | inactive
10 | CCOc1ccc(NC(C)=O)cc1 | inactive
11 | CCCCC1(COC(=O)CCC(=O)O)C(=O)N(c2ccccc2)N(c2ccccc2)C1=O | inactive
12 | CCCc1cc(=O)[nH]c(=S)[nH]1 | inactive
13 | CCOC(N)=O | inactive
14 | CCN(CC)C(=O)c1cccc(C)c1 | inactive
15 | CCCCCCCC(=O)OCC(COC(=O)CCCCCCC)OC(=O)CCCCCCC | inactive
16 | O=C1OC2(c3ccccc31)c1cc(Br)c(O)c(Br)c1Oc1c2cc(Br)c(O)c1Br | 5.58 µM (active) and 14.2 µM (active) and 21.3 µM (active)
17 | NC(=O)c1cccnc1 | inactive
18 | CN1[C@@H]2CC(OC(=O)[C@H](CO)c3ccccc3)C[C@H]1[C@@H]1O[C@@H]12 (some centres not stated) | inactive
19 | CN(C)CCOC(c1ccccc1)c1ccccc1 | inactive
20 | CC(=O)CCC(=O)O | inactive
21 | Cc1c(C(=O)O)c(O)cc2c1C(=O)c1c(O)c([C@@H]3O[C@H](CO)[C@@H](O)[C@H](O)[C@H]3O)c(O)c(O)c1C2=O | inactive
22 | CN1CCc2cccc3c2[C@H]1Cc1ccc(O)c(O)c1-3 | inactive
23 | CCCCCCCCCCCCCCCC[N+](C)(C)Cc1ccccc1 | 63.6 µM (active) and 35.3 µM (active) and 26.8 µM (active)
24 | C=CCc1ccc(O)c(OC)c1 | inactive
25 | NC(CO)(CO)CO | inactive
26 | CS(=O)(=O)OCCCCOS(C)(=O)=O | inactive
27 | O=S1(=O)OC(c2ccc(O)cc2)(c2ccc(O)cc2)c2ccccc21 | inactive
28 | CC(C)C(=O)Nc1ccc([N+](=O)[O-])c(C(F)(F)F)c1 | inactive
29 | CCCCCCc1ccc(O)cc1O | inactive and 49 µM (active)

Assay: qHTS assay to identify small molecule antagonists of the estrogen receptor alpha (ER-alpha) signaling pathway using the BG1 cell line in the presence of 0.1 nM 17-beta-estradiol - cell viability counter screen (AID 1259241); further: nearly all actives have a fitted effect of over 40% in size
Conditions: VM7Luc4E2 (BG1) viability, CellTiter-Fluor protease, 22 h, 0.1 nM estradiol agonist added; series mostly up to 92.4 µM
Procedure, shortened: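 Cytotoxicity counter-screen: live-cell protease activity measured by fluorescence (30 min reagent step) in the same wells. Cells were VM7Luc4E2 with endogenous ER-alpha and ERE-driven luciferase, treated 22 hr at 37C alongside 0.1 nM 17beta-estradiol final.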

Row | Structure (SMILES) | Potency
30 | COc1ccc(C(Cl)=C(c2ccc(OC)cc2)c2ccc(OC)cc2)cc1 | inactive
31 | NS(=O)(=O)c1cc2c(cc1Cl)NCNS2(=O)=O | inactive
32 | COc1ccc2c(c1)c(CC(=O)O)c(C)n2C(=O)c1ccc(Cl)cc1 | inactive
33 | O=c1[nH]cnc2c1ncn2[C@H]1CC[C@@H](CO)O1 | inactive
34 | Cc1ncc([N+](=O)[O-])n1CCO | inactive
35 | CCc1nc(N)nc(N)c1-c1ccc(Cl)cc1 | inactive
36 | CN(C)C(=O)Nc1ccc(Cl)c(Cl)c1 | inactive
37 | CCCCOC(=O)c1ccc(O)cc1 | inactive
38 | CC12CCC(CC1)C(C)(C)O2 | inactive
39 | CCOc1ccc(NC(C)=O)cc1 | inactive
40 | CCCCC1(COC(=O)CCC(=O)O)C(=O)N(c2ccccc2)N(c2ccccc2)C1=O | inactive
41 | CCCc1cc(=O)[nH]c(=S)[nH]1 | inactive
42 | CCOC(N)=O | inactive
43 | CCN(CC)C(=O)c1cccc(C)c1 | inactive
44 | CCCCCCCC(=O)OCC(COC(=O)CCCCCCC)OC(=O)CCCCCCC | inactive
45 | O=C1OC2(c3ccccc31)c1cc(Br)c(O)c(Br)c1Oc1c2cc(Br)c(O)c1Br | 7.81 µM (active) and 22.3 µM (active) and 11.9 µM (active)
46 | NC(=O)c1cccnc1 | inactive
47 | CN1[C@@H]2CC(OC(=O)[C@H](CO)c3ccccc3)C[C@H]1[C@@H]1O[C@@H]12 (some centres not stated) | inactive
48 | CN(C)CCOC(c1ccccc1)c1ccccc1 | inactive
49 | CC(=O)CCC(=O)O | inactive
50 | Cc1c(C(=O)O)c(O)cc2c1C(=O)c1c(O)c([C@@H]3O[C@H](CO)[C@@H](O)[C@H](O)[C@H]3O)c(O)c(O)c1C2=O | 33.5 µM (active) and 21.7 µM (active)
51 | CN1CCc2cccc3c2[C@H]1Cc1ccc(O)c(O)c1-3 | 49.1 µM (active) and 20.4 µM (active)
52 | CCCCCCCCCCCCCCCC[N+](C)(C)Cc1ccccc1 | inactive
53 | C=CCc1ccc(O)c(OC)c1 | inactive
54 | NC(CO)(CO)CO | inactive
55 | CS(=O)(=O)OCCCCOS(C)(=O)=O | inactive
56 | O=S1(=O)OC(c2ccc(O)cc2)(c2ccc(O)cc2)c2ccccc21 | 30.6 µM (active) and 21.7 µM (active) and 8.41 µM (active)
57 | CC(C)C(=O)Nc1ccc([N+](=O)[O-])c(C(F)(F)F)c1 | inactive
58 | CCCCCCc1ccc(O)cc1O | inactive

Assay: qHTS assay to identify small molecule antagonists of the androgen receptor (AR) signaling pathway using the MDA cell line in the presence of 0.5 nM R1881 - cell viability counter screen (AID 1259242); further: nearly all actives have a fitted effect of over 45% in size
Conditions: MDA-kb2 viability, CellTiter-Fluor protease fluorescence, 16 h; series mostly up to 92.4 µM
Procedure, shortened: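 Steps: plate MDA-kb2 cells, rest 5 hr at 37C without CO2; pin in compounds in DMSO; add R1881 to 0.5 nM final; incubate 16 hr; add CellTiter-Fluor, 30 min; read fluorescence.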

Row | Structure (SMILES) | Potency
59 | COc1ccc(C(Cl)=C(c2ccc(OC)cc2)c2ccc(OC)cc2)cc1 | inactive
60 | NS(=O)(=O)c1cc2c(cc1Cl)NCNS2(=O)=O | inactive
61 | COc1ccc2c(c1)c(CC(=O)O)c(C)n2C(=O)c1ccc(Cl)cc1 | inactive
62 | O=c1[nH]cnc2c1ncn2[C@H]1CC[C@@H](CO)O1 | inactive
63 | Cc1ncc([N+](=O)[O-])n1CCO | inactive
64 | CCc1nc(N)nc(N)c1-c1ccc(Cl)cc1 | inactive
65 | CN(C)C(=O)Nc1ccc(Cl)c(Cl)c1 | inactive
66 | CCCCOC(=O)c1ccc(O)cc1 | inactive
67 | CC12CCC(CC1)C(C)(C)O2 | inactive
68 | CCOc1ccc(NC(C)=O)cc1 | inactive
69 | CCCCC1(COC(=O)CCC(=O)O)C(=O)N(c2ccccc2)N(c2ccccc2)C1=O | inactive
70 | CCCc1cc(=O)[nH]c(=S)[nH]1 | inactive
71 | CCOC(N)=O | inactive
72 | CCN(CC)C(=O)c1cccc(C)c1 | inactive
73 | CCCCCCCC(=O)OCC(COC(=O)CCCCCCC)OC(=O)CCCCCCC | inactive
74 | O=C1OC2(c3ccccc31)c1cc(Br)c(O)c(Br)c1Oc1c2cc(Br)c(O)c1Br | 4.93 µM (active) and 25 µM (active) and 10.6 µM (active)
75 | NC(=O)c1cccnc1 | inactive
76 | CN1[C@@H]2CC(OC(=O)[C@H](CO)c3ccccc3)C[C@H]1[C@@H]1O[C@@H]12 (some centres not stated) | inactive
77 | CN(C)CCOC(c1ccccc1)c1ccccc1 | inactive
78 | CC(=O)CCC(=O)O | inactive
79 | Cc1c(C(=O)O)c(O)cc2c1C(=O)c1c(O)c([C@@H]3O[C@H](CO)[C@@H](O)[C@H](O)[C@H]3O)c(O)c(O)c1C2=O | 37.6 µM (active) and 27.3 µM (active)
80 | CN1CCc2cccc3c2[C@H]1Cc1ccc(O)c(O)c1-3 | 55 µM (active) and 22.8 µM (active)
81 | CCCCCCCCCCCCCCCC[N+](C)(C)Cc1ccccc1 | 50.1 µM (active) and 55.5 µM (active) and 26.6 µM (active)
82 | C=CCc1ccc(O)c(OC)c1 | inactive
83 | NC(CO)(CO)CO | inactive
84 | CS(=O)(=O)OCCCCOS(C)(=O)=O | inactive
85 | O=S1(=O)OC(c2ccc(O)cc2)(c2ccc(O)cc2)c2ccccc21 | 27.3 µM (active) and 19.3 µM (active) and 10.6 µM (active)
86 | CC(C)C(=O)Nc1ccc([N+](=O)[O-])c(C(F)(F)F)c1 | inactive
87 | CCCCCCc1ccc(O)cc1O | inactive
